MCF10A rerep: induces DNA re-replication in MCF 10a normal breast cells | Potency, µM (top dose mostly 46.1 µM), for inactives: top-dose activity, positive = re-replication, most hits filed as activators | MCF 10A DNA re-replication, Hoechst nuclear intensity, 48 h | hit rate 2.9% among 350,000; also: potency is read from the fitted curve at half-maximal effect; % of control where 0% means no effect; nearly all actives have a fitted effect of over 50% in size
RORgamma inh: ROR gamma (mouse) transcription inhibition | Drosophila S2 Gal4-RORgamma UAS-luciferase reporter, 20 h | Potency, µM (doses to about 53.6 µM), without a hit: at the top dose activity change, negative = inhibition, usual class: inhibitors | hit rate 5.4% among 310,000 | P51450; also: potency is read from the fitted curve at half-maximal effect; % is scaled to controls: 0 for no effect and ±100 for the full control effect; nearly all actives have a fitted effect of over 60% in size
Target sequence (P51450 whole entry, looked up, the tested form may be a part): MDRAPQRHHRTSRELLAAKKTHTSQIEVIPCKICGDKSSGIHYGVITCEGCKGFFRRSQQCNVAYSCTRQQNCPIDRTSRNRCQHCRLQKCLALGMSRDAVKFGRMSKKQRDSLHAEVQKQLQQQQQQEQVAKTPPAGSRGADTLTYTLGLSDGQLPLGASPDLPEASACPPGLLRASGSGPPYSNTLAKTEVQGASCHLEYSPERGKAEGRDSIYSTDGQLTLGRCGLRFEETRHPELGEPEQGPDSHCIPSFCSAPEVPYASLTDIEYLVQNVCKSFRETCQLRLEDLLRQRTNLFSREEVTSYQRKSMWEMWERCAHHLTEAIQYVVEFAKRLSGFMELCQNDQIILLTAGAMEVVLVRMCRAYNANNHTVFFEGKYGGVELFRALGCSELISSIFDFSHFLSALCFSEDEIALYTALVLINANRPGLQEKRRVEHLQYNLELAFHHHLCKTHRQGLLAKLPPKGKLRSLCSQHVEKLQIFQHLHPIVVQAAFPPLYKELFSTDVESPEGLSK
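ROR gamma transcriptional activity was tracked as Gal4-UAS luciferase output in stably transfected Drosophila Schneider cells, with compound added 1 hr before 700 uM copper sulfate induction and a 20 hr ambient-temperature incubation.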
SW480 rerep: induces DNA re-replication in SW480 colon adenocarcinoma cells. Potency, µM (top dose mostly 46.1 µM), for inactives: top-dose re-replication activation, most hits filed as activators. AID 624297. hit rate 1.8% among 340,000. SW480 DNA re-replication, Hoechst DNA content imaging, 48 h; also: potency is read from the fitted curve at half-maximal effect; % of control where 0% means no effect; nearly all actives have a fitted effect of over 55% in size
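Hoechst fluorescence of nuclei (405 nm excitation, 500-530 nm emission) measured by plate-scanning imager after 48 hr compound exposure at 37 C; re-replication scored as increased number of nuclei with elevated intensity.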
IL-1B inflam inh: inhibitors of inflammasome signaling (IL-1 beta secretion) | THP-1 LPS/ATP IL-1B secretion, AlphaLISA, 16 h; hits give low values | activity change, % at 57.5 µM | hit rate 4.7% among 360,000; in the data active = activity change below about -50%; inconclusive = mostly about -30% to -49%; also: % is scaled to controls: 0 for no effect and ±100 for the full control effect
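Secreted IL-1B measured by AlphaLISA bead assay after 16 h compound exposure of THP-1 cells; compounds (final up to 57.5 uM) added 1 h before LPS (250 ng/mL) and ATP (1.25 mM) stimulation; lower signal means less secretion.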
Gal4-VP16 FLuc: inhibits Gal4-VP16 luciferase reporter, ROR gamma counter-screen; Drosophila S2 Gal4-VP16 UAS-luciferase, luminescence, 20 h; AID 2546; Potency, µM (series often up to 53.6 µM), for inactives: at the highest dose activity, negative = inhibition, hits mostly inhibitors; hit rate 3.5% among 310,000;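 also: Gal4-VP16 expression switched on by copper sulfate through the metallothionein promoter; potency is read from the fitted curve at half-maximal effect; % is scaled to controls: 0 for no effect and ±100 for the full control effect; nearly all actives have a fitted effect of over 50% in size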
The depositor's hits bear a star; ? = inconclusive; nt = no result given; [ ] = another dose, or the depositor's remark. Hits are enriched below; roughly 11% of the tested compounds scored in any of these assays. Unless noted, calls follow the shape of the dose curve; as a rule, active = well fitted curve in the direction sought with a large enough effect; inconclusive = small, poorly fitted or top-dose-only effect, or another doubt; inactive = no such curve, though single readings can be large; an effect the other way counts as inactive or inconclusive.

SMILES | MCF10A rerep | RORgamma inh | SW480 rerep | IL-1B inflam inh | Gal4-VP16 FLuc
O=[N+]([O-])c1cc(S(=O)(=O)N2CCCCCC2)ccc1Cl | 16µM* | -43% | 22% | -104* | 3%
Cn1c(CCN2CCCC2)nc2cc(NS(=O)(=O)c3ccc(Cl)cc3)ccc21 | ? | -15% | 21µM* | -86* | -8%
Cc1ccc(COCC(CC(C)C)N2CCN(C(=O)c3cccc(C(F)(F)F)c3)CCC2=O)cc1 (centres undefined) | -3% | ? | -4% | -27 | 2%
CCOC(=O)CNC(=O)c1ccc2[nH]c3ccccc3c2c1 | -7% | ? | 12% | -63* | 16%
O=C(CCCN1C(=O)/C(=C/c2ccc(F)cc2)SC1=S)NCCCn1ccnc1 | 21µM* | 8.9µM* | -14% | -7 | ?
N#Cc1ccccc1NC(=O)CSC1=Nc2ccccc2C2CC=NN12 (centres undefined) | 16% | 11µM* | 3% | 25 | ?
COc1ccc(-n2ccn3c(CCC(=O)N4CCN(c5cccc(C)c5C)CC4)nnc3c2=O)cc1 | -1% | -14% | -6% | 6 | -2%
Cc1cc(C)nc(N/N=C/C2=C(N3CCOCC3)C(=C/c3ccccc3)/CC2)n1 | 8.2µM* | -11% | 16µM* | -23 | -20%
CS(=O)(=O)c1ccc(C(=O)OC2CCOC2=O)cc1[N+](=O)[O-] (centres undefined) | ? | 4.5µM* | ? | ? | ?
O=CN1c2ccccc2CSc2ccccc21 | -7% | nt | -33% | 14 | nt
O=C(Nc1ccc(Cl)c(Cl)c1)Nc1ccccc1C(=O)O | 7% | ? | 8% | -1 | ?
COc1ccc2c(C#N)c3ccccn3c2c1 | 23µM* | 23% | ? | -9 | 3%
Oc1ccc(-c2nnc(-c3ccc(O)cc3)nn2)cc1 | 26% | 11µM* | 3% | -26 | ?
Cc1ccc(OCCNC(=O)C2CC(=O)N(Cc3ccccc3)C2)cc1 (centres undefined) | -2% | nt | -1% | 20 | nt
c1ccc(-c2noc(-c3ccncc3)n2)nc1 | -18% | ? | 2% | -5 | ?
C[C@]12CCC(=O)C=C1CCC1C3CC[C@](O)(C(=O)CO)[C@@]3(C)CC3OC312 (some centres undefined) | nt | -19% | nt | nt | -8%
Cc1noc(C)c1C(=O)Nc1ccc(S(=O)(=O)N2CCCCC2)cc1 | 3% | ? | -5% | 4 | 0%
Cc1nc2cnc(Oc3cccc(Cl)c3)nc2n(CCC#N)c1=O | nt | -22% | nt | nt | -4%
CC1CCC(C(=O)O)NC1c1cccc(N2CCOCC2)c1 (centres undefined) | nt | 6%[10 µM] | nt | nt | -5%[10 µM]
Cc1ccc(N2C(=O)C3C4C=CC(CNC(=S)Nc5cccc(Cl)c5)(O4)C3C2=O)cc1 (centres undefined) | 20% | ? | ? | 3 | 13µM*
O=C(CCCN1C(=O)C(c2ccccc2)Oc2cccnc21)Nc1cccc(F)c1 (centres undefined) | 2% | 32% | 25% | -18 | -1%
COc1ccc(N2CCN(Cc3nc4scc(-c5cccs5)c4c(=O)[nH]3)CC2)cc1 | 0% | ? | -2% | -69* | -1%
CCCC(CCC)C(=O)Nc1cccc(-c2cn3c(n2)SCC3)c1 | -5% | -9% | 0% | -4 | -7%
Fc1ccc(-n2c(=S)[nH]c3cccnc32)cc1 | 12% | ? | 2% | 18 | ?
Cc1ccc(-c2csc3nc(SCC(N)=O)n(Cc4ccccc4)c(=O)c23)cc1 | ? | 11µM* | nt | 0 | ?
SMILES | MCF10A rerep | RORgamma inh | SW480 rerep | IL-1B inflam inh | Gal4-VP16 FLuc
COc1ccc(C2/C=C\CN(S(=O)(=O)c3ccc(C)cc3)C(C)C(=O)N2Cc2ccc(F)cc2)cc1 (centres undefined) | nt | 15% | nt | nt | -8%
Cc1cc(C)cc(NC(=O)CCn2c(=O)c3cccn3c3ccccc32)c1 | 8.2µM* | 6% | -13% | 20 | 3%
CCOC(=O)C1CCN(CC(=O)Nc2c(C(=O)OC)[nH]c3ccccc23)CC1 | nt | 30% | nt | nt | -28%
O=C(NC1CCCCC1)c1nc(C2CCNCC2)oc1-c1ccccc1 | nt | nt | nt | -66* | nt
COC(=O)C#CC(=O)OC | nt | 19% | nt | nt | -10%
COc1ccc(-c2csc(N3C(=O)CNC3=S)n2)cc1 | -4% | ? | -2% | -21 | ?
CCC(NC(=O)c1ccncc1)c1ccccc1 (centres undefined) | 9% | nt | ? | 40 | nt
COc1ccc(NC(=O)CN(C)C(=O)CCCN2C(=O)c3cccc4cccc(c34)C2=O)cc1 | 5% | nt | 2% | -26 | nt
COc1ccc(NC(=O)c2ccccc2NS(=O)(=O)c2ccc(CNC(C)=O)cc2)c(OC)c1 | 5.2µM* | -16% | -41% | 53 | 6%
CCOC1=C2[C@H](c3ccccc3)N(S(=O)(=O)c3ccc(C)cc3)C(C(C)(C)C)[C@H]2C(C#N)(C#N)C(C#N)(C#N)C1 (some centres undefined) | nt | nt | nt | -64* | nt
COc1ccc(C(=O)Nc2ccc(C)cn2)c(OC)c1 | 14% | 4µM* | -2% | -10 | 4µM*
O=C(Nc1ccc(Br)cc1)C1CCCC1 | 1% | -21% | -3% | -4 | 1%
COc1cccc(C2CC(=O)Nc3cc4c(cc32)OCCO4)c1OC(C)C (centres undefined) | ? | ? | ? | 11 | -30%
Cc1ccccc1CN(C)C(=O)COC(=O)c1ccc2[nH]c(C)c(C)c2c1 | 23% | nt | -4% | -61* | nt
Cc1nnc(SCC2=C(C(=O)O)N3C(=O)C(NC(=O)Cn4ncc(Cl)c4C)C3SC2)s1 (centres undefined) | -1% | 13% | -12% | 18 | -7%
Clc1cccc(CN2C3=NCCCN3c3ccccc32)c1 | ? | -11% | 3% | -17 | -6%
CCCCNC(=S)Nc1ccc(OC)nc1 | -15% | 10µM* | -2% | -16 | -2%
CCOc1ncccc1C(=O)OCc1csc(CC(=O)Nc2ccccc2C)n1 | 12% | nt | 48% | -25 | nt
Cc1ccc(COc2ccc(/C=N/O)cc2)cc1 | ? | 8.9µM* | 5% | -9 | ?
O=C1C=C(N2CCOCC2)C2(CCCCC2)O1 | 8% | 11µM* | -14% | -4 | -27%
CC(C)(C)c1nnc2sc(SCCN3C(=O)c4ccccc4C3=O)nn2c1=O | 20% | 1%[10 µM] | -5% | -5 | 0%
CC(C)Cc1ccc(CN2CCCC(NC(=O)c3ccoc3)C2)cc1 (centres undefined) | ? | 0% | 1% | -8 | ?
CCC(=O)[C@@]1(O)C(=O)N2C(=C3C(=O)OCCC31)N(Cc1ccccc1)C(C)=C(C(=O)OC)C2c1ccccc1 (some centres undefined) | nt | 6%[10 µM] | nt | nt | -5%[10 µM]
COC(=O)CC1COc2ccccc2N1C(=O)/C=C/c1ccccc1 (centres undefined) | -2% | -3% | ? | 13 | -1%
CC1NC(=O)NC1CCCCCC(=O)NCCc1ccccc1 (centres undefined) | 23% | -9% | 5% | -96* | 5%
CCCNC(=O)c1ccc(CN2CCc3ccccc3C2)cc1 | 1% | 7% | -10% | 2 | -6%
CC(=O)c1cn(CC(=O)Nc2c(C)cccc2C)c2ccccc12 | 1% | -18% | 1% | -15 | 7.1µM*
Cc1cc(NCc2ccccn2)n2ncc(-c3ccccc3)c2n1 | 12% | 0.089µM* | 0.82µM* | -7 | 0.32µM*

Assay outcomes from PubChem BioAssay.
